Assay outcomes (PubChem BioAssay)
An excerpt weighted towards active compounds, which were near 5.2% of everything screened.
CR mimetic SO – yeast age-related superoxide inhibition as caloric restriction mimetic; S. cerevisiae aged cells, superoxide DHE fluorescence; active compounds read low; AID 2690; superoxide response (% of plate mean), % at 10 µM; 330,000 tested, 0.18% active;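 active = superoxide response under a set limit, about three screen SD below normal, cut at about 65% in these data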;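 note: yeast aged for seven days with compound at 30 °C before DHE staining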
PfM18AAP inh – blocks P. falciparum M18 aspartyl aminopeptidase; recombinant PfM18AAP, H-Glu-NHMec fluorogenic cleavage; inhibition, % at 7.35 µM; 290,000 tested, 1.2% active; AID 1822;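 active = inhibition above the campaign mean inhibition over all tested compounds plus 3 SD, cut at about 28% in these data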
NRP1-CendR mod – alters CendR peptide binding to human NRP-1; O14786; FAM-RPARPAR peptide binding to NRP-1, fluorescence polarization; inhibition, % at 25 µM; 360,000 tested, 0.85% active; AID 602438;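 active = inhibition or corrected inhibition above about 18%, plus a signal ratio from 0.5 to 1.5, limit read from the data, passing the limit was not always enough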
A3G deaminase – inhibitors of human APOBEC3G DNA deaminase. Q9HC16. recombinant A3G, ssDNA deamination FAM/TAMRA fluorescence. inhibition, % at 20 µM. 330,000 tested, 0.28% active. AID 493012;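 active = inhibition of at least 40% at 20 µM, with no more than 30% in the related APOBEC3A deaminase screen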
Target sequence (Q9HC16 whole entry, looked up): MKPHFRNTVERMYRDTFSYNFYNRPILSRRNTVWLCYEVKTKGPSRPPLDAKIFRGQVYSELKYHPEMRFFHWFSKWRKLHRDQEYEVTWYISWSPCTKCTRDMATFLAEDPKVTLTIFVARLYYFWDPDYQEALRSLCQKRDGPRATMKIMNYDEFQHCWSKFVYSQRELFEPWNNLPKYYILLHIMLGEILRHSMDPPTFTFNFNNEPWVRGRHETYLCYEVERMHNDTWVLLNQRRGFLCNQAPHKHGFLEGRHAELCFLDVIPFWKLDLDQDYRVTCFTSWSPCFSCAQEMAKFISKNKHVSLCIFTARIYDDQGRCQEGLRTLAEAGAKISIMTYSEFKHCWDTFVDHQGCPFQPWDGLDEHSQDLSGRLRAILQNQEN
A3A deaminase – human APOBEC3A DNA deaminase inhibition. P31941. recombinant A3A, FAM/TAMRA ssDNA deamination fluorescence. inhibition, % at 20 µM. 330,000 tested, 0.41% active;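 active = at least 40% inhibition at 20 µM here, with at most 30% in a related deaminase screen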
Target sequence (P31941 whole entry, looked up): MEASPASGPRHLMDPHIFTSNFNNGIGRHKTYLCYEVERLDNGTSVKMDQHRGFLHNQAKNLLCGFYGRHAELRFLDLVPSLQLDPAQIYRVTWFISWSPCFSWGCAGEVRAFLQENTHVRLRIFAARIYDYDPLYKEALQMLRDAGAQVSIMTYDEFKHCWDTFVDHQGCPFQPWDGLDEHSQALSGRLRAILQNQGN
ALR H2O2 inh – inhibitors of human sulfhydryl oxidase ALR. purified ALR, DTT oxidation, H2O2 HRP-luminol luminescence. inhibition, % (test concentration not listed). 290,000 tested, 3.8% active. AID 485317;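 active = mean replicate inhibition above about 79%, with every replicate also reaching it, limit read from the data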
A3A conf – confirmation of human APOBEC3A DNA deaminase inhibitors. shares compounds with A3A deaminase. recombinant A3A, ssDNA deaminase UDG fluorescence assay. inhibition, % at 20 µM. AID 493151. 1,400 tested, 63% active;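 active = inhibition reaching a set limit, 80% of the first screen's cutoff, at 20 µM in any replicate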
UDG A3A counter – inhibits UDG, flagging false APOBEC3A inhibitors; UDG counterscreen, FAM/TAMRA uracil oligo fluorescence; 1,000 tested, under 10 active; shares compounds with A3A deaminase; inhibition, % at 20 µM; call rule not given here
Large screens that a line does not name were inactive (follow-up assays come after a bar, where shown).

Cc1ccc(C2C(=O)N(C3CCC(C)CC3)CC(=O)N2C2CC2)cc1 (stereo not given)	none
CCC(=O)N1CCC1(C)C(=O)Nc1ccc2c(c1)CCN2C(C)=O (stereo not given)	none (no result: CR mimetic SO, PfM18AAP inh, A3G deaminase, A3A deaminase, ALR H2O2 inh)
Cc1ccc(NC(=O)CN2C(=O)S/C(=C/c3ccc(-c4cc(C(=O)O)ccc4C)o3)C2=O)cc1C	A3A deaminase 63 | A3A conf 43 | UDG A3A counter inactive
COC(=O)c1ccc(NC(=O)CSc2ccccn2)cc1	A3A deaminase 54.7 | A3A conf inactive
O=C(NCc1ccccc1Cl)c1ccc(CS(=O)(=O)c2ccccc2)o1	none
O=C(COc1ccc(Cl)cc1Cl)NC(=S)Nc1ccc(CN2CCOCC2)cc1	none (no result: ALR H2O2 inh)
COc1ccc(N2CCN(C(=O)COc3ccc4ccccc4c3)CC2)cc1	A3A deaminase 46.4 | A3A conf inactive | UDG A3A counter inactive
CC1CN=C(N(Cc2ccccc2)C(=O)Nc2ccccc2)S1 (stereo not given)	none
CCN(CC)S(=O)(=O)c1ccc(OC)c(NC(=O)c2cc([N+](=O)[O-])ccc2N2CCOCC2)c1	none (no result: CR mimetic SO, PfM18AAP inh, A3G deaminase, A3A deaminase, ALR H2O2 inh)
CCn1c(SCC(=O)NCc2ccccc2)nnc1C(CO)NC(=O)c1ccccc1 (stereo not given)	A3A deaminase 69 | A3A conf 62 | UDG A3A counter inactive
O=C(CCC(=O)N1CCN(c2ccccn2)CC1)c1cccs1	none (no result: PfM18AAP inh)
CCCNc1c(F)c(F)c2c(C)c3ccccc3nc2c1F	A3A deaminase 42.1 | A3A conf inactive | UDG A3A counter inactive
Cc1ccc(S(=O)(=O)N2CCC(C(=O)Nc3ccc(N4CCOCC4)cc3)CC2)cc1C	A3A deaminase 43.4 (no result: CR mimetic SO, PfM18AAP inh, ALR H2O2 inh) | A3A conf inactive
CN(C)c1ccc(CNC(=O)/C=C/[C@H]2O[C@@H](n3cnc4c(NC(=O)c5ccccc5)ncnc43)[C@H](O)[C@@H]2O)cc1	none (no result: CR mimetic SO, PfM18AAP inh, A3G deaminase, A3A deaminase, ALR H2O2 inh)
CCOc1cc(N2CCOCC2)c(OCC)cc1NC(=O)c1c(C)noc1C	A3A deaminase 43.2 (no result: CR mimetic SO, PfM18AAP inh, ALR H2O2 inh) | A3A conf inactive
COc1cccc(CNC(=O)c2nnn(CC(=O)Nc3ccc4c(c3)OCO4)c2N)c1	none (no result: ALR H2O2 inh)
C=CCn1c(CNC(=O)c2cccs2)nnc1SCC(=O)Nc1ccc(C(=O)O)cc1	A3A deaminase 48.5 | A3A conf inactive
O=C(CSC1=NCCS1)NC1CCCCC1	A3A deaminase 49 | A3A conf 52 | UDG A3A counter inactive
CCCCCn1ccc(=N)cc1	A3A deaminase 62 | A3A conf 72 | UDG A3A counter inactive
CCCc1nc2sc3c(SCC(=O)NCc4ccco4)ncnc3c2c2c1CCC2	A3A deaminase 54 | A3A conf 42 | UDG A3A counter inactive
C[n+]1c(/C=C/c2ccc3c(c2)OCO3)ccc2ccccc21	A3A deaminase 86.0 | A3A conf 86.6 | UDG A3A counter inactive
Cc1cc2cc3c(cc2nc1SCC(=O)Nc1ccccc1)CCC3	none
COC(=O)Nc1nn(Cc2ccccc2F)cc1Br	none
Cc1cc(=O)n(Cc2ccccc2)c(O)c1C#N	none
COc1cccc(N2C(=NC(=O)CCC3CCCC3)SC3CS(=O)(=O)CC32)c1 (stereo not given)	none
OC(COc1cccc2ccccc12)CN1CCN(c2ccc(Cl)cc2)CC1 (stereo not given)	none
COc1ccc(NC(=O)c2ccc3nccnc3c2)cc1	none
CCCCCCCn1ccc(=N)cc1	A3A deaminase 74 | A3A conf 74 | UDG A3A counter inactive
Clc1cccc(OCCOCCN2CCNCC2)c1Cl	none (no result: PfM18AAP inh)
Cc1cccc2cc(=O)[nH]c(C)c12	A3A deaminase 40.1 | A3A conf inactive
CC1CCCCN1S(=O)(=O)c1ccc(C(=O)Nc2nnc(-c3ccccc3Cl)o2)cc1 (stereo not given)	none
COc1ccc(C(CNc2ccc(S(=O)(=O)N3CCN(C)CC3)cc2[N+](=O)[O-])N(C)C)cc1 (stereo not given)	none (no result: CR mimetic SO, PfM18AAP inh, ALR H2O2 inh)
COc1ccc(NC(=O)c2ccc(OCC3CCCO3)cc2)cc1OC (stereo not given)	A3A deaminase 49.8 (no result: PfM18AAP inh) | A3A conf 36.1 | UDG A3A counter inactive
CCOc1c(Br)cc(Br)cc1/C=C1\SC(N)=NC1=O	A3A deaminase 69 | A3A conf 82 | UDG A3A counter inactive
COc1cc(OC)cc(C(=O)OCC(=O)Nc2cccc(S(=O)(=O)NC3=NCCCCC3)c2)c1	A3A deaminase 88.4 (no result: PfM18AAP inh) | A3A conf inactive | UDG A3A counter inactive
COc1ccc2c(C)cc(N3CCN(Cc4ccccc4)CC3)nc2c1	A3A deaminase 41 | A3A conf inactive
C/C(=N\OCC(=O)N/N=C/c1ccc(C)cc1O)c1cccs1	A3A deaminase 51.1 | A3A conf inactive | UDG A3A counter inactive
COC(=O)c1[nH]c2ccc(Cl)cc2c1NC(=O)CN1CCc2cc(OC)c(OC)cc2C1	A3A deaminase 41.2 | A3A conf 60.5 | UDG A3A counter inactive
O=C1[C@@H]2C(c3ccc(F)cc3)=NO[C@@H]2C(=O)N1Cc1ccccc1	none
CS(=O)(=O)C1=NSC2=NC(=O)/C(=C\c3ccc(OS(=O)(=O)c4ccccc4)cc3)C(=N)N21	none
Cc1cc(/C=N/NC(=O)c2cccc(N(C)C)c2)c(C)n1-c1cc(C(=O)O)cc(C(=O)O)c1	A3A deaminase 66 (no result: CR mimetic SO, ALR H2O2 inh) | A3A conf 65 | UDG A3A counter inactive
CCC[n+]1c(C)sc2c(OC)ccc(OC)c21	PfM18AAP inh 28, A3A deaminase 44 | A3A conf 20 | UDG A3A counter inactive
CCCCCCC1CC(=O)NC(=O)N1 (stereo not given)	none (no result: ALR H2O2 inh)
Cc1ccc(NC(=O)C2CCCN(S(=O)(=O)c3c(C)noc3C)C2)cc1 (stereo not given)	none
COC(=O)c1ccc(NC(=O)C2CCN(C(=O)Nc3ccccc3)CC2)cc1	A3A deaminase 59 (no result: PfM18AAP inh) | A3A conf inactive
C=CCc1c(N(CC)CC)nc(C)[nH]c1=O	none
C/C(=N\Nc1ncc(Br)cn1)c1cccc([N+](=O)[O-])c1	none
O=C(c1ccc(=O)oc1)N1CCOCC1	A3A deaminase 95 | A3A conf 84
CSC1=NCCN1C(=O)c1ccc(Br)o1	none
CC1(COS(N)(=O)=O)CCCCC1	none
COc1cc(C)c(NC(=O)C2CCN(S(=O)(=O)c3cccs3)CC2)cc1OC	A3A deaminase 57 (no result: PfM18AAP inh) | A3A conf 55 | UDG A3A counter inactive
CCc1noc(C)c1C(=O)Nc1cc(S(=O)(=O)N2CCOCC2)ccc1N1CCN(CC)CC1	A3A deaminase 48 (no result: PfM18AAP inh) | A3A conf 60 | UDG A3A counter inactive
COCCn1c(Br)nc2c1c(=O)n(C)c(=O)n2C	A3A deaminase 48 | A3A conf inactive | UDG A3A counter inactive
Cc1onc(-c2ccccc2)c1C(=O)Nc1sccc1C#N	none (no result: ALR H2O2 inh)
